Growth data for 40 compounds are collected here from PubChem BioAssay (NCI).

The structures appear in SMILES notation. Compounds without any hit were thinned out: in the full panel of roughly 83,000, 20% have a hit.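 Assay: single dose, 48 h. Readout: percent growth (0 = no net growth; negative = cell death). Active: <10.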 Calls of active or inactive are those of the source.

The test deals with HS 578T breast. As to the kind of experiment: NCI-60 one-dose screen, 48 h (100 = growth as untreated, 0 = no growth, -100 = all killed). The settings on record: 10 µM unless noted. As for the experimental part:
Growth inhibition of the HS 578T human tumor cell line is measured as a screen for anti-cancer activity. Cells are grown in 96 well plates and exposed to the test compound for 48 hours. Compounds are tested at a single concentration, which is 10^-5 M for most compounds. The reported endpoint is percent growth (GI% or GIPRCNT), where numbers from 0 - 100% represent growth inhibition, and numbers from -100% - 0 represent cell death. For example, a value of 40 represents 60% growth inhibition. A value of 0 means no net growth occurred over the course of the experiment. A value of -40 indicates 40% of cells at the beginning of the experiment died by the end of the experiment. A value of -100 means all cells are dead at the end of the experiment.
NCI-60 Human Tumor Cell Lines Screen was performed using the standard one-dose NCI protocol, which is described in more detail at https://dtp.cancer.gov/discovery_development/nci-60/default.htm.
Compounds with GIPRCNT values below 10 were considered active. Activity score was based on GIPRCNT using the following formula: […]
Score is 0 for GIPRCNT values of 100 or above, 50 for GIPRCNT values of 0, and 100 for GIPRCNT values of -100.
In the case of `CCOc1nc(-c2ccccc2)cc2c(O)c(C(=O)NN)[nH]c(=O)c12`, the growth was 87.6% (inactive).

Turning to `C=C1C(=O)O[C@H]2[C@H]1CC/C(COC(=O)NCc1cc[nH]c1)=C\CC[C@@]1(C)O[C@@H]21`, the growth is 63% (inactive).

Take `COc1ccc2cc(-c3ccc(NC(C)=O)c(=O)o3)ccc2c1`: the growth was 93.8% (inactive).

As to `O=C1c2cccc3cccc(c23)C(=O)N1N1C(=O)c2cccc3c(N4CCOCC4)ccc(c23)C1=O`, the growth was 90.3% (inactive).

On to `Cc1ccc(-n2c(=S)[nH]c3sc4c(c3c2=O)CCC(=O)C4)cc1`, for which the growth is 34.3% (inactive).

As for `CN(CCOc1ccc(C#N)cc1)CCOc1ccc(C#N)cc1`, the growth is 49.2% (inactive).

For the compound `N=C(N)c1ccc(-c2ccc(-c3ccc(Cl)cc3)s2)nc1`, the growth is 67.5% (inactive).

Consider `CCC(C)N(c1ccc(Cl)cc1)c1nc(-c2ccc(Br)cc2)cs1` (stereo not given), for which the growth was 91.3% (inactive).

In the case of `O=C(O)c1[nH]c(=O)[nH]c(=O)c1[N+](=O)[O-]`, the growth was 106% (inactive).

Consider `CN1C(=O)N(C)C2Nn3c(s/c(=C\c4ccc(C(F)(F)F)cc4)c3=O)=NC21` (stereo not given), for which the growth is 105% (inactive).

Take `COc1ccc(-c2cn(-c3cc(OC)c(OC)c(OC)c3)c(=O)n2C(C)=O)cc1`: the growth is 93.4% (inactive).

With `C#CCOc1ccc2ncnc(Nc3cccc(NC(=O)C=C)c3)c2c1`, the growth was 67.3% (inactive).

As to `Oc1c(Cl)cc(Cl)c2ccc(Cn3cc(-c4cc(C(F)(F)F)cc(C(F)(F)F)c4)nn3)nc12`, the growth is 94.9% (inactive).

Regarding `Cc1c(-c2nc3ccc(F)cc3c(=O)[nH]2)c2ccccc2n1C`, the growth was 3.2% (active).

As for `N#Cc1nn(-c2cc(=O)[nH]c3ccc(Cl)cc23)c(N)c1C#N`, the growth was 103% (inactive).

On to `O=C(Cn1c(=O)sc2ccccc21)NNS(=O)(=O)c1ccccc1[N+](=O)[O-]`, for which the growth is 103% (inactive).

With `COc1cc(-c2cc(-c3ccc(N(C)C)cc3)nc(N3CCC(O)CC3)c2C#N)cc(OC)c1OC`, the growth is 17% (inactive).

For `O=C(Nc1ncc(Cc2ccc(Cl)c(C(F)(F)F)c2)s1)c1ccc2nnsc2c1`, the growth is 84% (inactive).

Turning to `CN1CCN(c2ccc(NC(=O)c3nc4ccc5[nH]ncc5c4c4c3CCCC4)cc2C(F)(F)F)CC1`, the growth is 77.6% (inactive).

As for `O=C(Nc1cccnc1Nc1ccc(F)cc1)c1cn(Cc2cccc(Oc3ccccc3)c2)nn1`, the growth was 69.3% (inactive).

With `Cc1ccc2c3c(c(=O)[nH]c2c1)C1(C(C#N)=C(N)O3)c2cc(Br)ccc2-c2ccc(Br)cc21`, the growth was -5.5% (active).

Turning to `Cn1cc(-c2csc(-c3ccc(Cl)cc3)n2)c2cccnc21`, the growth is 9.04% [100 µM] (active).

As for `COc1cc(OC)c2sc(-c3ccc(-n4cncc4-c4ccc(OC)c(OC)c4)cc3)nc2c1`, the growth was 75.5% (inactive).

For the compound `C[C@H](NC(=O)[C@@H](C)N)[C@H](Oc1ccc2c(cnn2-c2ccc(F)cc2)c1)c1ccc2c(c1)OCCO2`, the growth is 64.8% (inactive).

For the compound `CN1C(=O)/C(=C/c2cn(-c3ccccc3)nc2-c2ccccc2)SC1=S`, the growth is 100% (inactive).

Regarding `N#CCSc1nnc2n(Cc3ccccc3)c(=O)c3c4c(sc3n12)CCCC4`, the growth was 95.3% (inactive).

Take `Cc1nnc(NC(=O)c2nc(S(=O)(=O)Cc3ccc(F)cc3)ncc2Cl)s1`: the growth is 93.1% (inactive).

For the compound `CNC(=O)c1cc(Oc2ccc3nc(NC(C)=O)sc3c2)ccn1`, the growth was 107% (inactive).

Consider `c1ccc(C2=NN[C@H](c3cn(-c4ccccc4)nc3-c3ccccc3)C2)cc1`, for which the growth was -7.83% (active).

For `CCOC(=O)C1=C(NC)OCC1=O`, the growth was 94.7% (inactive).

With `COC(=O)c1c2c(c[n+]([O-])c1C)C(=O)C(NCc1ccccc1)=CC2=O`, the growth is -15.3% (active).

On to `COc1ccc(-c2csc(N(C(=O)N3CCN(c4cc5c(cc4F)c(=O)c(C(=O)O)cn5C4CC4)CC3)c3ccccc3)n2)cc1`, for which the growth was 40.3% (inactive).

For `COC(=O)[C@H]1CCCN1C[C@@H](O)CN1C(=O)/C(=C\c2cc(OC)c(OC)c(OC)c2)c2ccccc21`, the growth is 99.6% (inactive).

Regarding `CCCCCCNC(=O)Oc1ccc(/C(=C(/C)Cc2ccc(OC)cc2)c2ccc(OCCCN(C)C)cc2)cc1`, the growth is 52.9% (inactive).

For `COc1cc(-c2nc(SCCC(C)C)nc(Nc3ccccc3Cl)c2C#N)cc(OC)c1OC`, the growth was 95.6% (inactive).

For `c1cc2[nH]ncc2cc1-c1nc2ccc3[nH]ncc3c2c2c1CCCC2`, the growth was 6.02% (active).

As for `COc1cc(OC)cc(C2=C3CC[C@@H]4[C@H](CC[C@]5(C)C(=O)CC[C@@H]45)C3=CC3C(O)c4cccnc4N4C(=O)COC234)c1` (stereo not given in full), the growth is 90.1% (inactive).

Turning to `CCN1CCN(c2cc(C(=O)Nc3nc(-c4cc(OC)c(OC)c(OC)c4)cs3)cc(C(F)(F)F)c2)CC1`, the growth is 68.1% (inactive).

Turning to `O=C1C(Cl)=C(Oc2ccccc2)C(=O)c2ccccc21`, the growth was 31.6% (inactive).

For `CC(C)(C)n1cc(-c2ccnc(NCCNS(=O)(=O)c3cccc4ccccc34)c2)c(-c2cccc(F)c2)n1`, the growth was -35.7% (active).
